Rows were chosen to be rich in hits. Some 21% of all compounds tested hit in one or more screens of this group.
Pf growth 96h: Primary qHTS for delayed death inhibitors of the malarial parasite plastid, 96 hour incubation; P. falciparum luciferase reporter growth, 96 h; Potency, µM (doses to about 28.7 µM), inactives show top-dose activity change, negative = inhibition, actives largely listed as inhibitors; 6.9% of 320,000 active; note: potency is the fitted concentration of half-maximal effect; % is set by controls: 0 for no effect and ±100 for the full control effect
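Delayed-death screen, second-generation endpoint: infected erythrocytes, 2% hematocrit, 0.05% parasitemia final; 96 hours at 37 C, 5% CO2; luciferase detection reagent; luminescence decrease equals reduced growth.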
NS1 function inh: qHTS Assay for Inhibitors of Influenza NS1 Protein Function; 0.4% of 270,000 active; Potency, µM (doses to about 46.1 µM), for the others: top-dose activity, positive = more growth; calls by dose curve; note: potency is the fitted concentration of half-maximal effect; actives are rising curves; nearly all actives have a fitted effect of over 50% in size
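OD600 was taken as the measure of yeast growth restored by compound in an NS1-expressing S. cerevisiae strain. Cells had been washed out of glucose medium and diluted 1:100 into galactose -URA medium, pH 6.0.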
Sm TGR block: qHTS Assay for the Inhibitors of Schistosoma Mansoni Peroxiredoxins | 3% of 360,000 active | AID 485364, 2010 | Schistosoma mansoni thioredoxin glutathione reductase (TGR), Q962Y6 | purified TGR, DTNB reduction, TNB absorbance 405 nm | Potency, µM (doses to about 114 µM), for the others: top-dose activity change, negative = inhibition, usual class: inhibitors; note: potency is the fitted concentration of half-maximal effect; % is set by controls: 0 for no effect and ±100 for the full control effect; nearly all actives have a fitted effect of over 60% in size
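TGR 20 nM + NADPH 100 uM (dispensed conc.), cpd preinc 15 min RT; start with NADPH (500 uM addition) then DTNB (15 mM addition). Kinetic TNB absorbance, 405 nm filter. Four-parameter Hill fit across titration.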
Pf growth 48h: Primary qHTS for delayed death inhibitors of the malarial parasite plastid, 48 hour incubation; Potency, µM (doses to about 28.7 µM), without a hit: top-dose activity change, negative = inhibition, actives largely listed as inhibitors; P. falciparum luciferase growth in erythrocytes, 48 h; 5.9% of 310,000 active; note: potency is the fitted concentration of half-maximal effect; % is set by controls: 0 for no effect and ±100 for the full control effect
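Luciferase-expressing P. falciparum in infected erythrocytes (2% hematocrit, 0.1% parasitemia final) in RPMI 1640/0.5% Albumax were exposed to compound for 48 hours at 37 C, 5% CO2; growth read as luminescence.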
CHX counter: Cycloheximide Counterscreen for Small Molecule Inhibitors of Shiga Toxin | cell reporter, cycloheximide protein synthesis inhibition counterscreen | max response, % | 12% of 300,000 active | AID 2314, 2010; in the data active = max response mostly above about 13%, no sharp cut-off; inactive = mostly below about 14%; note: read at 38.3 µM for the half of the compounds with a filed dose; 0% is about no effect
Shiga inhibitor: A qHTS for Small Molecule Inhibitors of Shiga Toxin; Vero cells, Shiga toxin protein synthesis inhibition reporter; inhibition, % at 38.7 µM; 9.2% of 290,000 active; AID 2315, 2010; in the data active = inhibition mostly above about 28%, no sharp cut-off; inactive = mostly below about 43%; note: 0% is about no effect
Active calls of the source: *; [ ] = remark or other dose. Unless noted, calls come from the whole dose curve; as a rule, active = well fitted curve in the direction sought with a large enough effect; inconclusive = small, poorly fitted or top-dose-only effect, or another doubt; inactive = no such curve, though single readings can be large; an effect the other way counts as inactive or inconclusive.

Cc1cc(C)cc(NC(=O)C(OC(=O)c2ccc(NC(=O)CC#N)cc2)c2ccccc2)c1 (stereo unspecified) was read as Pf growth 96h 10µM*, Sm TGR block -2% and Pf growth 48h 10µM*.
For O=C(Nc1ccc(F)c(Cl)c1)C1CCN(c2ncccn2)CC1 the results were Sm TGR block 2%.
`Cc1ccc2nc(-c3ccc(NC(=O)COC(=O)c4ccc(=O)[nH]c4)cc3)sc2c1` gave Pf growth 96h 16%, NS1 function inh 69%, Sm TGR block -8%, Pf growth 48h 323%, CHX counter 65* and Shiga inhibitor 61*.
`COc1cc(/C=N/N(C)c2ccccc2)cc(Cl)c1O` gave NS1 function inh -151%, Sm TGR block -35%, Pf growth 48h 5%, CHX counter 38* and Shiga inhibitor 123.
`NC(=O)c1sc2nc3c(cc2c1N)CCCCCC3` gave Pf growth 96h 56%, NS1 function inh -1%, Sm TGR block -9%, Pf growth 48h 102%, CHX counter 31* and Shiga inhibitor 52*.
`O=C(CN1C(=O)S/C(=C\c2ccccc2)C1=O)NC1CCS(=O)(=O)C1` (stereo unspecified) gave Pf growth 96h 0%, NS1 function inh 4%, Sm TGR block -10%, Pf growth 48h 26%, CHX counter 1 and Shiga inhibitor 10.
`Cc1ccc(NC(=O)COC(=O)Cn2cnc3ccccc32)cc1S(=O)(=O)N(C)C` gave Pf growth 96h inconclusive, NS1 function inh 13%, Sm TGR block inconclusive, Pf growth 48h -9%, CHX counter -5 and Shiga inhibitor -1.
For Cc1ccc(NC(=O)C2CCCN2S(=O)(=O)c2cccc3nsnc23)cc1Cl (stereo unspecified) the results were Sm TGR block -2%.
For Cc1csc2nc(COC(=O)CNC(=O)c3ccccc3Cl)cc(=O)n12 the results were Sm TGR block -1%.
CCN(CC)c1ccc(/C=N/Nc2nn[nH]n2)cc1 was read as Pf growth 96h 1%, NS1 function inh -58%, Sm TGR block -33%, Pf growth 48h -2%, CHX counter 7 and Shiga inhibitor 26.
`NS(=O)(=O)c1ccc(CCNC(=O)COC(=O)CC(c2ccccc2)c2ccccc2)cc1` gave Pf growth 96h -37%[1.15 µM], NS1 function inh -2%, Sm TGR block -1%, Pf growth 48h -13%, CHX counter -6 and Shiga inhibitor 16.
For O=S(=O)(Nc1cc(S(=O)(=O)N2CCOCC2)ccc1NCC1CCCO1)c1ccccc1 (stereo unspecified) the results were Pf growth 96h -6%, Sm TGR block 1% and Pf growth 48h -7%.
NC(=O)COC(=O)c1cc(S(=O)(=O)N2CCOCC2)ccc1N1CCCCC1 was read as Pf growth 96h inconclusive, NS1 function inh -9%, Sm TGR block 4%, Pf growth 48h 6%, CHX counter 8 and Shiga inhibitor -8.
O=C(Nc1ccc(C(=O)OC2CCCCC2)cc1)c1ccncc1 was read as Pf growth 96h 5.2µM*, NS1 function inh -14%, Sm TGR block 0%, Pf growth 48h 13%, CHX counter 12 and Shiga inhibitor 7.
`c1ccc(Cn2c(CNc3nc4ccccc4n3CCN3CCOCC3)nc3ccccc32)cc1` gave Pf growth 96h 9%[5.75 µM], NS1 function inh -20%, Sm TGR block 0%, Pf growth 48h 12µM*, CHX counter -3 and Shiga inhibitor -7.
O=C(O)COCC(=O)N1CCCN(c2nccc(C(F)(F)F)n2)CC1 was read as Pf growth 96h 2%, NS1 function inh 4%, Sm TGR block 4%, Pf growth 48h 2%, CHX counter 0 and Shiga inhibitor -9.
For COC(=O)c1cccc(NC(=S)NCc2ccco2)c1 the results were Pf growth 96h -1%, NS1 function inh 1%, Pf growth 48h 9%, CHX counter 16 and Shiga inhibitor 55.
`CC(C)c1ccccc1NC(=O)CCc1nc2ccccc2s1` gave Pf growth 96h -14%, NS1 function inh 18%, Sm TGR block -5%, Pf growth 48h 6%, CHX counter -5 and Shiga inhibitor -4.
For COc1ccc(-c2ccc(/C=N/NC(=O)Cc3nnc(N)s3)o2)cc1Cl the results were Pf growth 96h 2%, NS1 function inh 11%, Sm TGR block 56µM*, Pf growth 48h inconclusive, CHX counter 2 and Shiga inhibitor -1.
CN(C)S(=O)(=O)c1ccc(N2CCCC2)c(C(=O)Nc2ccc(C(N)=O)cc2)c1 was read as Pf growth 96h -3%, Sm TGR block 1% and Pf growth 48h inconclusive.
For CCC(C(=O)NC1CC1)n1nc(C)c2c(C)n(-c3ccc(C)cc3)nc2c1=O (stereo unspecified) the results were Pf growth 96h inconclusive, NS1 function inh 9%, Sm TGR block 0%, Pf growth 48h -1%, CHX counter -1 and Shiga inhibitor -7.
For COc1cccc(NC(=O)COC(=O)c2ccccc2SCC(=O)N2CCCC2)c1 the results were Pf growth 96h 33%, Sm TGR block 1% and Pf growth 48h -14%.
For CCN1CCN(c2cc(C)c3cc(NC(=O)c4cccs4)ccc3n2)CC1 the results were Pf growth 96h inconclusive, NS1 function inh 1%, Sm TGR block 1%, Pf growth 48h 2.1µM*, CHX counter 21* and Shiga inhibitor 86.
`Cc1nc2ccccc2cc1C(=O)N(C)Cc1ccccc1` gave Pf growth 96h 7%, NS1 function inh 8%, Sm TGR block -3%, Pf growth 48h -2%, CHX counter -1 and Shiga inhibitor -6.
For O=c1oc(-c2ccccc2)nc2sc3c(c12)CCC3 the results were Pf growth 96h 20%, NS1 function inh -1%, Sm TGR block -6%, Pf growth 48h 5%, CHX counter 70* and Shiga inhibitor 70*.
Screening COc1ccc(NC(=O)c2cc(C(C)C)on2)cc1OC returned Pf growth 96h 35%, NS1 function inh -39%, Sm TGR block 10%, Pf growth 48h 58%, CHX counter 44* and Shiga inhibitor 45*.
Screening COCCNC(=O)CCc1c(C)nc2nc(-c3cc(OC)cc(OC)c3)nn2c1C returned Pf growth 96h inconclusive, Sm TGR block 1%, Pf growth 48h inconclusive, CHX counter 5 and Shiga inhibitor -9.
Screening CC(C)C1/C(=N/O)CC(c2ccccc2)NC1c1ccccc1 (stereo unspecified) returned Pf growth 96h 9.3µM*, NS1 function inh 2%, Sm TGR block 14%, Pf growth 48h 13µM*, CHX counter -2 and Shiga inhibitor 22.
For CCCCOC(=O)CSc1n[nH]c(=O)[nH]c1=O the results were Pf growth 96h 13µM*, NS1 function inh -10%, Sm TGR block -1%, CHX counter 1 and Shiga inhibitor 16.

Screening results deposited in PubChem by National Center for Advancing Translational Sciences (NCATS).
